# Assay results: PubChem BioAssay (EPA / NIEHS)
# Results filed as inconclusive are left out. The source holds several records for some structures; these can differ, active in one and inactive in another. Active and inactive are the calls of the source. How the source made its calls, unless noted: active means hit-call score of the fitted dose curve at least 0.9, where 1 is the maximum; inactive means score below 0.9.
# What was measured:
# [1] = target: Estrogen receptor (Homo sapiens) (UniProt P03372); test: OT_ERa_GFPERaERE_0120: Odyssey Thera (OT) 2-hour HeLa Transcription Induction Assay for Estrogen Receptor (AID 2283382; active means hit-call score of the fitted dose curve at least 0.9, where 1 is the maximum)
# Sequence of Estrogen receptor (Homo sapiens) (P03372 whole entry, looked up): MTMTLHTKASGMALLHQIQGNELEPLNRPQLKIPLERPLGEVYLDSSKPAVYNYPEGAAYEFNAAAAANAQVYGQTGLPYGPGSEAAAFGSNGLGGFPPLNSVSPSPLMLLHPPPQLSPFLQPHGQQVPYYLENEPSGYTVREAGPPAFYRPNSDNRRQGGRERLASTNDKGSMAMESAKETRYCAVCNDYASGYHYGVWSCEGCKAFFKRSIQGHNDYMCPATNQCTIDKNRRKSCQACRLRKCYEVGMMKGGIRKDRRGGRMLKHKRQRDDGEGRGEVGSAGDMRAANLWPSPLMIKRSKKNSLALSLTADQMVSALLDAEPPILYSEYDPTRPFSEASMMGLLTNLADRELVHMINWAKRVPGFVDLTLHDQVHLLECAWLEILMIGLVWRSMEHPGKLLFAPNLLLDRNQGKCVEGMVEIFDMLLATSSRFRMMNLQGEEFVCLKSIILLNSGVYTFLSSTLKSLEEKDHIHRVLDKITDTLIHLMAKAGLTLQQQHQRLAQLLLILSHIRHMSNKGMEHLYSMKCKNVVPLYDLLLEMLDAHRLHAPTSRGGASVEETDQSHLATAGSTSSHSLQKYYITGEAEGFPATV
# Summary of the method: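 HeLa, 384-well, 2 h chemical exposure; GFP reporter induction (ERE), fluorescence microscopy; high content image analysis; positive fitting direction vs DMSO.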
# [2] = target: Bile acid receptor (Homo sapiens) (UniProt Q96RI1); test: OT_FXR_FXRSRC1_0480: Odyssey Thera (OT) 8-hour HEK293T Protein-Complementation Assay for Farnesoid X receptor/SRC-1 Co-activator (AID 2283383; active means hit-call score of the fitted dose curve at least 0.9, where 1 is the maximum)
# Sequence of Bile acid receptor (Homo sapiens) (Q96RI1 whole entry, looked up, the tested form may be a part): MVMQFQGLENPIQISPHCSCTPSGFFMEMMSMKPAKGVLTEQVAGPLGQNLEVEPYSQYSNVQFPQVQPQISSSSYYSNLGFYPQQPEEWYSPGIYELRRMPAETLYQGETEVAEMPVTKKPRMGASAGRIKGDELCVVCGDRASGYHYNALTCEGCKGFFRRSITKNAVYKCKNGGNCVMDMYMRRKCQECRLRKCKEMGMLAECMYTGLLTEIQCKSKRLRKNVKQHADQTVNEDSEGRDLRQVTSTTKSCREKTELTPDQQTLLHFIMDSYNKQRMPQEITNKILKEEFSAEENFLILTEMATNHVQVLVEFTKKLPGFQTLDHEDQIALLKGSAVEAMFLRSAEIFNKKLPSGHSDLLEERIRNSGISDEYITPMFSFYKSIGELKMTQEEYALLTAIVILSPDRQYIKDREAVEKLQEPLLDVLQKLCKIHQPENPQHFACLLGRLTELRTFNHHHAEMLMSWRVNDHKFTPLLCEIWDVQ
# Summary of the method: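 Human kidney HEK293T cells carried FXR/SRC-1 fragment-complementation constructs. Compounds were added and incubated 8 h. Reporter reassembly upon receptor–co-activator interaction was then quantified by fluorescence, with curves fitted in the positive direction relative to DMSO.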
# [3] = target: Bile acid receptor (Homo sapiens) (UniProt Q96RI1); test: OT_FXR_FXRSRC1_1440: Odyssey Thera (OT) 24-hour HEK293T Protein-Complementation Assay for Farnesoid X receptor/SRC-1 Co-activator (AID 2283384; active means hit-call score of the fitted dose curve at least 0.9, where 1 is the maximum)
# Summary of the method: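 Compounds are applied to human kidney HEK293T cells expressing bait and prey fused to reporter protein fragments; after 24 h, reconstituted reporter fluorescence is measured. Activity is fitted as signal gain over DMSO.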
# [4] = target: Peroxisome proliferator-activated receptor gamma (Homo sapiens) (UniProt P37231); test: OT_PPARg_PPARgSRC1_0480: Odyssey Thera (OT) 8-hour Protein-Complementation Assay for Peroxisome Proliferator-activated Receptor Gamma / SRC-1 Co-activator (AID 2283387; active means hit-call score of the fitted dose curve at least 0.9, where 1 is the maximum;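 further: nuclear to cytoplasmic split Venus YFP fluorescence ratio reporting PPARg SRC-1 interaction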)
# Sequence of Peroxisome proliferator-activated receptor gamma (Homo sapiens) (P37231 whole entry, looked up, the tested form may be a part): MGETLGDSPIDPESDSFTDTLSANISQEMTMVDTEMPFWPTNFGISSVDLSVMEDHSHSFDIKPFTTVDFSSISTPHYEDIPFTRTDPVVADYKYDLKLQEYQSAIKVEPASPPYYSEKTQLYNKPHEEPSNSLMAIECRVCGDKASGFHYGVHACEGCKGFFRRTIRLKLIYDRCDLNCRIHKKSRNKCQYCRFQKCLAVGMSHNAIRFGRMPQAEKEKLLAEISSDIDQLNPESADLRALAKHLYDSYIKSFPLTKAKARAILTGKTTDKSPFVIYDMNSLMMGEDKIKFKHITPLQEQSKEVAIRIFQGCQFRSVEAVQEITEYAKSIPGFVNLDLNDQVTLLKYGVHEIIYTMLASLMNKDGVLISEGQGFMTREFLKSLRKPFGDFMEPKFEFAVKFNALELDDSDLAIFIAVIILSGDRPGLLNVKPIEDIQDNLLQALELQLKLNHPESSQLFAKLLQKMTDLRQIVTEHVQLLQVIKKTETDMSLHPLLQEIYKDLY
# Summary of the method: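 Protein-fragment complementation in HEK293T: Venus YFP halves (residues 1-158, 159-239, mutated to IFP1/IFP2) fused to PPARg/SRC-1. 8 h exposure; N/C ratio at 488 nm; DMSO negative control.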
# [5] = target: Peroxisome proliferator-activated receptor gamma (Homo sapiens) (UniProt P37231); test: OT_PPARg_PPARgSRC1_1440: Odyssey Thera (OT) 24-hour Protein-Complementation Assay for Peroxisome Proliferator-activated Receptor Gamma/ SRC-1 Co-activator (AID 2283388; active means hit-call score of the fitted dose curve at least 0.9, where 1 is the maximum;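 further: nuclear to cytoplasmic ratio of reconstituted Venus YFP fluorescence in fixed imaged cells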)
# Summary of the method: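 Protein-fragment complementation between PPARg and coactivator SRC-1 was measured by fluorescence imaging in transiently transfected HEK293T cells after 24 h treatment. Signal was quantified as N/C ratio in the 488 nm channel, with DMSO as negative control.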
# [6] = CEETOX_H295R_OHPREG: CeeTox H295R High-throughput Steroidogenesis Assay for OH-Pregnenolone (OHPREG) (AID 2283434); conditions: actives raise or lower the signal
# Summary of the method: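 Hormone levels in spent medium were measured by tandem mass spectrometry following liquid-liquid extraction. Cells (H295R) had been forskolin-stimulated (10 uM, 48 h) before a 48 h chemical exposure at 0.1% DMSO, with activity fitted in both directions against DMSO.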
# [7] = CEETOX_H295R_OHPROG: CeeTox H295R High-throughput Steroidogenesis Assay for OH-Progesterone (OHPROG) (AID 2283435); conditions: actives raise or lower the signal;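 on AC50: 17alpha-hydroxyprogesterone secreted into medium measured by HPLC-MS/MS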
# Summary of the method: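 H295R, 10 uM forskolin prestim 48 h; cmpd in 0.1% DMSO 48 h; medium MTBE-extracted, HPLC-MS/MS for OH-progesterone; 7-pt std curve; bidirectional fit vs DMSO; MTT viability, chemicals diluted until viability >/=70%.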
# [8] = CEETOX_H295R_ESTRADIOL: CeeTox H295R High-throughput Steroidogenesis Assay for Estradiol (AID 2283440); conditions: actives raise or lower the signal;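 further: estradiol secreted into medium quantified by LC-MS/MS after dansyl derivatisation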
# Summary of the method: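 Estradiol secreted into the medium was measured by tandem mass spectrometry after liquid-liquid extraction and dansylation. Human H295R cells had been forskolin-primed (10 uM, 48 h) before a 48 h chemical exposure with 0.1% DMSO.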
# [9] = CEETOX_H295R_ESTRONE: CeeTox H295R High-throughput Steroidogenesis Assay for Estrone (AID 2283441); conditions: actives raise or lower the signal;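 further: estrone secreted into medium measured by LC-MS/MS after dansyl derivatization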;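 on AC50: human adrenal H295R cells prestimulated with forskolin for two days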
# Summary of the method: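 H295R cells prestimulated 48 h with 10 uM forskolin, then exposed 48 h to chemicals in 0.1% DMSO final; estrone in medium extracted with MTBE, dansyl-derivatized, quantified by HPLC-MS/MS; bidirectional fitting versus DMSO, viability by MTT.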
# [10] = CEETOX_H295R_PROG: CeeTox H295R High-throughput Steroidogenesis Assay for Progesterone (PROG) (AID 2283442); conditions: actives raise or lower the signal;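 on AC50: human H295R adrenal cells primed with 10 µM forskolin before dosing; progesterone secreted into medium by H295R cells measured by HPLC-MS/MS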
# Summary of the method: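 Steps: seed H295R cells and let them adhere overnight; prime 48 h with 10 uM forskolin; dose with compound in DMSO at 0.1% final for 48 h; extract medium steroids with MTBE; measure progesterone by LC-MS/MS. MTT viability was run in the same wells.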
# [11] = read-out: Tumor necrosis factor receptor superfamily member 6 (Homo sapiens) (UniProt P25445); test: LTEA_HepaRG_FAS: Life Technologies and Expression Analysis (LTEA) Assay for Fas cell surface death receptor (FAS) using HepaRG (AID 2283447); conditions: mRNA level, 48 h; actives raise or lower the signal
# Summary of the method: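 FAS transcript level was measured by TaqMan qRT-PCR against three housekeeping genes after 48 h chemical exposure. Cells were HepaRG, 0.5% DMSO vehicle, with a top concentration of 100 uM and half-log dilutions over eight points, in duplicate.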
# [12] = read-out: Fatty acid synthase (Homo sapiens) (UniProt P49327); test: LTEA_HepaRG_FASN: Life Technologies and Expression Analysis (LTEA) Assay for Fatty Acid Synthase (FASN) using HepaRG (AID 2283448); conditions: mRNA level, 48 h; actives raise or lower the signal;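 on AC50: differentiated human HepaRG liver cells in serum-free induction medium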
# Summary of the method: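 FASN expression changes, up or down relative to 0.5% DMSO, were measured by qRT-PCR in human HepaRG cells after 48 h treatment with chemicals at eight concentrations (half-log steps from 100 uM).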
# [13] = read-out: Cyclin Dependent Kinase Inhibitor 1A (CDKN1A), CDKN1A (gene 1026); test: LTEA_HepaRG_CDKN1A: Life Technologies and Expression Analysis (LTEA) Assay for Cyclin Dependent Kinase Inhibitor 1A (CDKN1A) using HepaRG (AID 2283450); conditions: mRNA level, 48 h; actives raise or lower the signal
# Summary of the method: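 Read-out is CDKN1A mRNA by TaqMan qRT-PCR, normalized to three housekeeping genes and fitted in both directions against the DMSO baseline. Human HepaRG cells were treated 48 h with test chemicals up to 100 uM in half-log steps, 0.5% DMSO.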
# [14] = read-out: Cyclin D1 (CCND1), CCND1 (gene 595); test: LTEA_HepaRG_CCND1: Life Technologies and Expression Analysis (LTEA) Assay for Cyclin D1 (CCND1) using HepaRG (AID 2283451); conditions: mRNA level, 48 h; actives raise or lower the signal
# Summary of the method: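 HepaRG plated 48 h, medium switched to serum-free induction medium, chemicals added in duplicate (top 100 uM, half-log steps, 0.5% DMSO) for 48 h, cells lysed, RNA measured by TaqMan qRT-PCR.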
# [15] = read-out: catalase (CAT), CAT (gene 847); test: LTEA_HepaRG_CAT: Life Technologies and Expression Analysis (LTEA) Assay for catalase (CAT) using HepaRG (AID 2283452); conditions: mRNA level, 48 h; actives raise or lower the signal;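 on AC50: TaqMan qRT-PCR signal normalized to ACTB GAPDH and POLR2A housekeeping genes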
# Summary of the method: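 Expression of CAT was quantified by TaqMan qRT-PCR with ACTB/GAPDH/POLR2A normalization after 48 h chemical exposure of HepaRG. Eight-point half-log series, top 100 uM, in 0.5% DMSO; gain or loss fitted against vehicle.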
# [16] = target: Retinoic acid receptor RXR-alpha (Homo sapiens) (UniProt P19793); test: OT_NURR1_NURR1RXRa_1440: Odyssey Thera (OT) 24-hour HEK293T Protein Complementation Assay for Nurr1/retinoid X receptor (RXR) (AID 2283386; active means hit-call score of the fitted dose curve at least 0.9, where 1 is the maximum)
# Sequence of Retinoic acid receptor RXR-alpha (Homo sapiens) (P19793 whole entry, looked up, the tested form may be a part): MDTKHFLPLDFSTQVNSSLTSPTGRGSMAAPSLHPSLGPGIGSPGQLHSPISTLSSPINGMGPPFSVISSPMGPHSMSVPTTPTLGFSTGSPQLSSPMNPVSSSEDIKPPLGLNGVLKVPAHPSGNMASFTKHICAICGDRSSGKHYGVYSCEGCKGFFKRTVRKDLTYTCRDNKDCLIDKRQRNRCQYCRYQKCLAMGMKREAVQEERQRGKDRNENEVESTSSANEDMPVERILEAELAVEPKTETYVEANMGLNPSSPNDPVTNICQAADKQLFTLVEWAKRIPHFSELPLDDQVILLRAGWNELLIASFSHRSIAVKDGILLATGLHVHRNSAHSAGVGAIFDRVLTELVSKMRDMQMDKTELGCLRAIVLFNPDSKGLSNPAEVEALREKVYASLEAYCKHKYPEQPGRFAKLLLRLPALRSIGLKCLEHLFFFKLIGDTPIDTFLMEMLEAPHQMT
# Summary of the method: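 Interaction of Nurr1 with RXRα brings fused reporter fragments together in human HEK293T cells, restoring a functional reporter. Fluorescence intensity is measured 24 h after chemical treatment, and values are analysed in the positive direction against DMSO.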
# [17] = CEETOX_H295R_CORTIC: CeeTox H295R High-throughput Steroidogenesis Assay for Corticosterone (CORTIC) (AID 2283437); conditions: actives raise or lower the signal;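 further: corticosterone secreted into medium quantified by mass spectrometry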
# Summary of the method: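 Corticosterone secreted into medium is measured by reverse-phase HPLC with tandem MS following liquid-liquid extraction. Cells are forskolin-stimulated (10 uM, 48 h) before 48 h test exposure; activity fitted in both directions against DMSO.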
# [18] = CEETOX_H295R_CORTISOL: CeeTox H295R High-throughput Steroidogenesis Assay for Cortisol (AID 2283438); conditions: actives raise or lower the signal;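 further: cortisol secreted into medium quantified by LC-MS/MS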
# Summary of the method: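 Forskolin 10 uM 48 h prestim → test cmpd in DMSO (0.1% final) 48 h → medium MTBE-extracted → LC-MS/MS cortisol vs 7-pt std curve. Gain/loss of signal fitted vs DMSO. MTT viability in same wells.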
# [19] = CEETOX_H295R_DOC: CeeTox H295R High-throughput Steroidogenesis Assay for DOC (AID 2283439); conditions: actives raise or lower the signal
# Summary of the method: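 Readout: 11-deoxycorticosterone in culture medium by reverse-phase C18 HPLC with ESI+ tandem MS after MTBE extraction. Cells: H295R, forskolin-primed (10 uM, 48 h), chemical-treated 48 h; DMSO 0.1% final. Activity fitted bidirectionally versus DMSO.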
# Sequence of Fatty acid synthase (Homo sapiens) (P49327 whole entry, looked up): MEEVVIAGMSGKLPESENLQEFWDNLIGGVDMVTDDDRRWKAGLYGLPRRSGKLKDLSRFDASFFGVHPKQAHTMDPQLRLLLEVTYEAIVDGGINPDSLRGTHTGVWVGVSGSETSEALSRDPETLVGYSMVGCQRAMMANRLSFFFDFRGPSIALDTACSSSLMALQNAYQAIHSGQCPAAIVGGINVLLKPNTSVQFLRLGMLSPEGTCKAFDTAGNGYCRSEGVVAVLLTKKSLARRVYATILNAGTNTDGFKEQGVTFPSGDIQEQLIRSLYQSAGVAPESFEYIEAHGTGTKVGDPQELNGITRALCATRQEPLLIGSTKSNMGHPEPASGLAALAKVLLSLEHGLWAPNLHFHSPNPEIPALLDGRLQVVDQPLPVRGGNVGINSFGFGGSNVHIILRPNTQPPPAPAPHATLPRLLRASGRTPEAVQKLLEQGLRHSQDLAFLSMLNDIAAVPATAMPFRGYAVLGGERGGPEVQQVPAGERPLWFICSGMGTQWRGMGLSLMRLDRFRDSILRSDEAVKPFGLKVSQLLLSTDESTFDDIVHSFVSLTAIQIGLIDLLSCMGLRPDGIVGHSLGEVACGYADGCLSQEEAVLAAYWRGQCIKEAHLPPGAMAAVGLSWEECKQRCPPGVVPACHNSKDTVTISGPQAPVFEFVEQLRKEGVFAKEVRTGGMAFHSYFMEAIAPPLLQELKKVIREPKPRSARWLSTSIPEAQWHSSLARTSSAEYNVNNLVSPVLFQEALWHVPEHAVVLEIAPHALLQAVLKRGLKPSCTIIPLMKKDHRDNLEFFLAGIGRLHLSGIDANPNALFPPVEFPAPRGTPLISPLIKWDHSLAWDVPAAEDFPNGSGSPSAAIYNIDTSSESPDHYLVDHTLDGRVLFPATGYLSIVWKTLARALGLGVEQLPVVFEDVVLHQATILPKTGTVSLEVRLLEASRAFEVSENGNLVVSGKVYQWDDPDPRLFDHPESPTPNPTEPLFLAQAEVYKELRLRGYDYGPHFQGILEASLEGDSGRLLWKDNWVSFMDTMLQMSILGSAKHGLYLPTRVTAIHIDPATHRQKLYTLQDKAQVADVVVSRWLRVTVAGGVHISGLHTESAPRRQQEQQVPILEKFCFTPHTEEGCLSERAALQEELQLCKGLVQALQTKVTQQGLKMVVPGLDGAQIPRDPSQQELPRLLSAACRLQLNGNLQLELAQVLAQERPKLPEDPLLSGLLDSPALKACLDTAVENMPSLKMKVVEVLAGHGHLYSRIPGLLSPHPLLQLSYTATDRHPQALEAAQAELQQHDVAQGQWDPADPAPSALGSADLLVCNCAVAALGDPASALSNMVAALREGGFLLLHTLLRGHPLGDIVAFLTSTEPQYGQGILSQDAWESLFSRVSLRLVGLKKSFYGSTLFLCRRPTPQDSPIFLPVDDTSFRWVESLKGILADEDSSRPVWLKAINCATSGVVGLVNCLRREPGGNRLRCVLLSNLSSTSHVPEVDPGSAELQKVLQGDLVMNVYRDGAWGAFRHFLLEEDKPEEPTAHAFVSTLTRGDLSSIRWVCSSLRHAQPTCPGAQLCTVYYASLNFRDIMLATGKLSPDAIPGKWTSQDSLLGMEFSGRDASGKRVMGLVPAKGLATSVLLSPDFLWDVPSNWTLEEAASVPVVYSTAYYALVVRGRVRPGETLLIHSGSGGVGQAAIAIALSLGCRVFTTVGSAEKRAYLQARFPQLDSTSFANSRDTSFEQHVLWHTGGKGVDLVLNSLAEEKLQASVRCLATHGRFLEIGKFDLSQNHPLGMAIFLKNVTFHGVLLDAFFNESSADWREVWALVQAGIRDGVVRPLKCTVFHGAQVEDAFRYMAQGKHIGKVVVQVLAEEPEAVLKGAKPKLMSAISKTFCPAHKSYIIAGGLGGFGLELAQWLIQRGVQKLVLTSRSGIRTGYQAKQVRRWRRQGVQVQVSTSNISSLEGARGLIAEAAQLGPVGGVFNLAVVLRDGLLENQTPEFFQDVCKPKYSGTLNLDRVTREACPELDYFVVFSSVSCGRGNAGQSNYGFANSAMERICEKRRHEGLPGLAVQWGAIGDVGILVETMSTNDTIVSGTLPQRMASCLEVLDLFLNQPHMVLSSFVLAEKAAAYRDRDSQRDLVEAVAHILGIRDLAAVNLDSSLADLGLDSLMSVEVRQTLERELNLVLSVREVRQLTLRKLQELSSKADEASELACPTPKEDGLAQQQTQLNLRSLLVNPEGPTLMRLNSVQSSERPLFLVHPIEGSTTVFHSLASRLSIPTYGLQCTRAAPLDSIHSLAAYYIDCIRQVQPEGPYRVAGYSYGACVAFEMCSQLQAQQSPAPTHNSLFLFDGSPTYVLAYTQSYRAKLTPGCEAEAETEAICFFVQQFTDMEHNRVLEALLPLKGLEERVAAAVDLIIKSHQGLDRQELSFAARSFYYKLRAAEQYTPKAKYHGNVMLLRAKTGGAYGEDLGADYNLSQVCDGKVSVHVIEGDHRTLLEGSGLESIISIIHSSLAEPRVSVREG
structure (smiles),measurement,setting,value
CC(C)OC(=O)Nc1cccc(Cl)c1,outcome,[1],inactive
same,AC50,[2],48.4 µM (active)
same,outcome,[3],inactive
same,outcome,[4],inactive
same,outcome,[5],inactive
same,outcome,[6],inactive
same,outcome,[7],inactive
same,outcome,[8],inactive
same,AC50,[9],15.6 µM (active)
same,outcome,[10],inactive
same,outcome,[11],inactive
same,outcome,[12],inactive
same,outcome,[13],inactive
same,outcome,[14],inactive
same,outcome,[15],inactive
CNC(=O)/C=C(\C)OP(=O)(OC)OC,outcome,[1],inactive
same,outcome,[3],inactive
same,outcome,[16],inactive
same,outcome,[4],inactive
same,outcome,[5],inactive
same,outcome,[6],inactive
same,outcome,[7],inactive
same,outcome,[17],inactive
same,outcome,[18],inactive
same,outcome,[19],inactive
same,outcome,[8],inactive
same,outcome,[9],inactive
same,outcome,[10],inactive
same,outcome,[11],inactive
same,outcome,[12],inactive
same,outcome,[13],inactive
same,outcome,[14],inactive
same,outcome,[15],inactive
CNC(=O)Oc1cccc(N=CN(C)C)c1,outcome,[1],inactive
same,outcome,[2],inactive
same,outcome,[4],inactive
same,outcome,[5],inactive
same,outcome,[6],inactive
same,outcome,[7],inactive
same,outcome,[8],inactive
same,outcome,[9],inactive
same,AC50,[10],35.9 µM (active)
same,outcome,[11],inactive
same,outcome,[12],inactive
same,outcome,[13],inactive
same,outcome,[14],inactive
same,outcome,[15],inactive
CCc1ccc(C(=O)NN(C(=O)c2cc(C)cc(C)c2)C(C)(C)C)cc1,outcome,[1],inactive
same,outcome,[2],inactive
same,AC50,[3],10.6 µM (active)
same,outcome,[16],inactive
same,outcome,[4],inactive
same,outcome,[5],inactive
same,outcome,[6],inactive
same,outcome,[7],inactive
same,outcome,[17],inactive
same,outcome,[18],inactive
same,outcome,[19],inactive
same,outcome,[8],inactive
same,outcome,[9],inactive
same,outcome,[10],inactive
same,outcome,[11],inactive
same,outcome,[12],inactive
same,outcome,[13],inactive
same,outcome,[14],inactive
same,outcome,[15],inactive
CC[C@H](C)[C@H]1O[C@]2(C=C[C@@H]1C)C[C@@H]1C[C@@H](C/C=C(\C)[C@@H](O[C@H]3C[C@H](OC)[C@@H](O[C@H]4C[C@H](OC)[C@@H](O)[C@H](C)O4)[C@H](C)O3)[C@@H](C)/C=C/C=C3\CO[C@@H]4[C@H](O)C(C)=C[C@@H](C(=O)O1)[C@]34O)O2 (tested in a mixture with another compound),outcome,[1],inactive
same,AC50,[16],9.87 µM (active)
same,outcome,[16],inactive
same,outcome,[4],inactive
same,outcome,[5],inactive
same,outcome,[6],inactive
same,outcome,[7],inactive
same,outcome,[17],inactive
same,outcome,[18],inactive
same,outcome,[19],inactive
same,outcome,[10],inactive
same,AC50,[12],11.4 µM (active)
same,AC50,[13],7.59 µM (active)
same,outcome,[14],inactive
same,AC50,[15],10.5 µM (active)
Cc1[nH]c(=O)n(C(C)(C)C)c(=O)c1Cl,outcome,[1],inactive
same,outcome,[2],inactive
same,outcome,[3],inactive
same,outcome,[16],inactive
same,outcome,[4],inactive
same,outcome,[5],inactive
same,outcome,[11],inactive
same,AC50,[12],68.9 µM (active)
same,outcome,[13],inactive
same,outcome,[14],inactive
same,outcome,[15],inactive
CCN(CC)C(=O)SCc1ccc(Cl)cc1,outcome,[1],inactive
same,AC50,[2],40 µM (active)
same,outcome,[3],inactive
same,outcome,[4],inactive
same,outcome,[5],inactive
same,AC50,[6],19.3 µM (active)
same,outcome,[7],inactive
same,outcome,[17],inactive
same,outcome,[18],inactive
same,AC50,[19],22.6 µM (active)
same,outcome,[10],inactive
same,outcome,[11],inactive
same,outcome,[12],inactive
same,outcome,[13],inactive
same,outcome,[14],inactive
same,outcome,[15],inactive
CCC(C)Nc1c([N+](=O)[O-])cc(C(C)(C)C)cc1[N+](=O)[O-] (stereo unspecified),AC50,[1],12.2 µM (active)
same,AC50,[16],83.6 µM (active)
same,outcome,[16],inactive
same,outcome,[4],inactive
same,outcome,[5],inactive
same,AC50,[6],74.5 µM (active)
same,AC50,[7],71.7 µM (active)
same,outcome,[17],inactive
same,AC50,[18],78.1 µM (active)
same,AC50,[19],87.1 µM (active)
same,outcome,[8],inactive
same,outcome,[9],inactive
same,AC50,[10],88.3 µM (active)
same,outcome,[11],inactive
same,outcome,[12],inactive
same,outcome,[13],inactive
same,outcome,[14],inactive
same,outcome,[15],inactive
O=C1c2ccccc2C(=O)N1SC(Cl)(Cl)Cl,outcome,[1],inactive
same,outcome,[3],inactive
same,outcome,[4],inactive
same,outcome,[5],inactive
same,outcome,[6],inactive
same,outcome,[7],inactive
same,outcome,[8],inactive
same,outcome,[9],inactive
same,outcome,[10],inactive
same,outcome,[11],inactive
same,outcome,[12],inactive
same,outcome,[13],inactive
same,outcome,[14],inactive
same,outcome,[15],inactive
OCCOc1ccccc1,outcome,[1],inactive
same,outcome,[2],inactive
same,outcome,[3],inactive
same,outcome,[16],inactive
same,outcome,[4],inactive
same,outcome,[5],inactive
same,outcome,[11],inactive
same,outcome,[12],inactive
same,outcome,[13],inactive
same,outcome,[14],inactive
same,outcome,[15],inactive
